Common to all, as to assay: NCI-60 one-dose screen, 48 h (100 = growth as untreated, 0 = no growth, -100 = all killed)
Test [1] relates to DU-145 prostate. The settings on record: 10 µM unless noted.
The test system of test [2] is K-562 leukemia. The following applies: 10 µM unless noted.
The subject of test [3] is MALME-3M melanoma. The following applies: 10 µM unless noted.
Test [4] deals with MDA-MB-231 breast. The settings on record: 10 µM unless noted.
Test [5] deals with RXF 393 renal. The settings on record: 10 µM unless noted.
Test [6] has as its system SF-268 CNS. The settings on record: 10 µM unless noted.
Test [7] has as its system SF-295 CNS. The following applies: 10 µM unless noted.
In test [8] the test system is SF-539 CNS. The following applies: 10 µM unless noted.
Test [9] deals with UACC-257 melanoma. The settings on record: 10 µM unless noted.
Test [10] relates to M14 melanoma. The settings on record: 10 µM unless noted.
The test system of test [11] is HCT-15 colon. The following applies: 10 µM unless noted.
Test [12] relates to HT29 colon. The following applies: 10 µM unless noted.
Test [13] has as its system SNB-75 CNS. The settings on record: 10 µM unless noted.
Test [14] has as its system SNB-19 CNS. The following applies: 10 µM unless noted.
In test [15] the test system is U251 CNS. The settings on record: 10 µM unless noted.
For test [16], the system named is PC-3 prostate. The following applies: 10 µM unless noted.
The test system of test [17] is SK-MEL-5 melanoma. The settings on record: 10 µM unless noted.
For test [18], the system named is UACC-62 melanoma. The following applies: 10 µM unless noted.
Test [19] concerns LOX IMVI melanoma. The settings on record: 10 µM.
In test [20] the test system is SK-MEL-28 melanoma. The settings on record: 10 µM unless noted.

This is part of a sample that, as a whole, favours compounds with a hit. Of some 83,000 tested, about 20% had one in any assay.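 Method: cells in 96-well plates; compound added at one concentration; 48 h incubation; percent growth measured; values under 10 scored active.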 Unmarked numbers belong to inactive results. Activity calls are given as the source filed them.

Regarding `COc1cc2c(c(OC)c1OC)C(=O)CC(c1cccc(NC(=O)c3cc([N+](=O)[O-])ccc3Cl)c1)O2` (stereo unspecified), the growth in test [1] is 5.58% (active); in test [2], 19.5%; in test [3] it was 51.9%; in [4] it was 6.08% (active); in [5], -6.08% (active); in test [6], 42.2%. Besides, the growth in test [7] is 49.8%; in [8], 22.2%; in test [9], 39.9%; in test [10], 0.0604% (active); in test [11], -0.987% (active); in test [12] it was 23.2%. Also, the growth was 12.9% in test [13]; 52.6% in [14]; 30.7% in [15]; 42.7% in test [16]; 23.3% in [17]; 45.2% in test [18].

For `N/C(=N\c1nc2ccccc2s1)NC(=O)Nc1ccccc1Br`, the growth was -40.7% (active) in test [1]; 11.5% in test [2]; -12.5% (active) in [3]; -50.3% (active) in test [4]; 0.178% (active) in [5]; 1.62% (active) in test [6]. Also, the growth in test [7] was -31.4% (active); in test [8], -75.6% (active); in test [9], 54.8%; in [10] it was 2.92% (active); in [11] it was -4.76% (active); in test [12], -61.1% (active). Moreover, the growth in [13] was -33.3% (active); in [14] it was 2.22% (active); in test [15], -53.3% (active); in test [16], 34.6%; in test [17], -55.3% (active); in test [18], -7.53% (active). Besides, the figures for the growth in test [19] and in [20] were -75.7% (active) and 28.5%, respectively.

For `Cn1cc(-c2nnc(N)nc2-c2c[nH]c3ccc(Br)cc23)c2cc(Br)cnc21`, the growth in test [1] was 75.8%; in [2], 26.7%; in [3], 69%; in test [4], 55.8%; in [5], 17.1%; in test [6] it was 71.3%. In addition, the growth is 63.5% in test [7]; 63.6% in [8]; 83.4% in test [9]; 57.2% in [10]; 22.4% in test [11]; 16.6% in [12]. For the same compound, the growth in test [13] was 32%; in test [14] it was 65.5%; in test [15], 62.4%; in test [16] it was 38.5%; in [17], 68%; in test [18] it was 46.3%. Also, the growth in test [19] was 58.7%; in test [20], 43.6%.

`O=C(c1ccccc1)C(c1c[nH]c2ccccc12)c1c[nH]c2ccccc12`: the growth in [1] was 71.7%; in [2], 10.3%; in [3], 72.8%; in test [4], 57.5%; in test [5], 46.8%; in test [6], 60.3%. The growth in test [7] is 85.4%; in test [8], 85.4%; in [9] it was 76.8%; in [10], 61.1%; in [11], 13%; in test [12], 22.9%. Besides, the growth in [13] was 72.4%; in test [14] it was 91.7%; in test [15], 59.9%; in test [16] it was 38.6%; in [17] it was 92.5%; in test [18], 60.4%. The growth in test [19] is -48.4% (active); in [20], 76.9%.

For the compound `O=C(CN1C(=O)/C(=C/c2ccccc2Cl)SC1=S)N1CCOCC1`, the growth in test [1] was 78.1%; in test [2], 27%; in test [3] it was 76.3%; in test [4], 94.3%; in test [5] it was 77.4%; in test [6], 106%. Further, the growth in [7] was 107%; in test [8], 91.7%; in test [9], 94.3%; in [10] it was 85.3%; in test [11], 45%; in test [12], 96.4%. Besides, the growth was 109% in test [13]; 92.4% in [14]; 93.4% in test [15]; 102% in [16]; 98.9% in test [17]; 83.2% in test [18]. Also, the growth was 48.2% in [19] and 98.8% in test [20].

Take `CC1[C@H]2[C@H](C[C@H]3[C@@H]4CC=C5c6sc(Nc7ccccc7F)nc6CC[C@]5(C)[C@H]4CC[C@@]32C)O[C@]12CC[C@@H](C)CO2` (stereo partly specified): the growth is -48.6% (active) in test [1]; 1.23% (active) in test [2]; -73.9% (active) in [3]; -57.5% (active) in [4]; -88.7% (active) in test [5]; -53.5% (active) in test [6]. Also, the growth in test [7] is -75.5% (active); in test [8], -87.9% (active); in test [9] it was -85.1% (active); in [10] it was -87.8% (active); in [11] it was -80% (active); in test [12], -79.3% (active). Also, the growth in [13] is -55.6% (active); in [14], -37.5% (active); in test [15] it was -88.2% (active); in test [16] it was -47.2% (active); in test [17], -58.1% (active); in test [18], -70.8% (active). For the same compound, the growth in test [19] is -90.4% (active); in test [20] it was -97.1% (active).

`C/C(=N\N=C1/C(=O)Nc2ccccc21)c1ccc2c(c1)Nc1ccccc1S2`: the growth in test [1] was 53.2%; in [2], 31.8%; in test [3] it was 35.5%; in test [4], 39%; in test [5] it was 96.1%; in test [6] it was 55.3%. Besides, the growth is 57.8% in test [7]; 71.7% in test [8]; 27.5% in [9]; 65% in test [10]; 48.6% in test [11]; 71.5% in test [12]. Moreover, the growth in test [13] was 44%; in test [14] it was 64.5%; in test [15], 60.1%; in [16], 63.6%; in [17], 42%; in [18] it was 40.5%.

For `CC1CN(c2oc(-c3ccc([N+](=O)[O-])cc3)nc2C#N)CC(C)O1` (stereo unspecified), the growth was 117% in [1]; 105% in test [2]; 95.7% in test [3]; 95.9% in test [4]; 108% in test [5]; 107% in test [6]. Besides, the growth is 95.5% in test [7]; 93.9% in test [8]; 102% in test [9]; 103% in test [10]; 97.1% in test [11]; 112% in [12]. For the same compound, the growth in [13] was 98.8%; in test [14], 92.2%; in test [15], 104%; in test [16], 96.7%; in test [17] it was 104%; in [18], 84%. For the same compound, the results for the growth in test [19] and in test [20] were 95.6% and 105%, respectively.

The values are drawn from PubChem BioAssay (NCI).
